# In PubChem BioAssay:
# Active and inactive are the calls of the source. Unless noted, no rule for the calls is given here.
# Legend:
# [1] = tested on: Wnt5a (protein binding on small-molecule microarray); experiment: small molecules binding Wnt5a protein – biophysical, small-molecule microarray, 635/667 nm fluorescence, primary screen (AID 1142); conditions: 635 nm fluorescence, higher = more signal;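 also: fluorescence read at 667 nm with signal to noise per printed feature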
# [2] = ATP-based viability of Huh7 replicon cells – cell-based, CellTiter-Glo luminescence, basal, 48 h, cytotoxicity control for HCV replication inhibitor project, primary screen (AID 1143); conditions: higher = more signal, called active from +8 up or from −8 down;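 also: Huh7 hepatoma cells carrying a hepatitis C replication reporter with no stimulus; test concentration not given here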
# [3] = Pseudomonas biofilm growth suppression – PAO1 strain, BacTiter-Glo luminescence, LB-PBS, primary screen (AID 1144); conditions: P. aeruginosa PAO1 biofilm, 12 h, higher = more signal
# [4] = basal CRE-LacZ reporter activity in PC12 – cell-based, unstimulated, primary screen (AID 1145); conditions: no forskolin, luminescence, 4.5 h, higher = more signal, called active from +8 up or from −8 down
# [5] = forskolin-driven CRE-LacZ activity in PC12 – cell-based, CRE-LacZ reporter, forskolin-stimulated, primary screen (AID 1146); conditions: luminescence, 4.5 h, higher = more signal, called active from +8 up or from −8 down;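 also: PC12 cells with 6xCRE LacZ reporter stimulated by forskolin 10 µM; beta-galactosidase reporter signal reflecting CREB driven transcription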
# [6] = molecular target: Streptavidin (Streptomyces avidinii) (UniProt P22629); experiment: compounds binding control protein streptavidin – biophysical, small-molecule microarray, 635/667 nm fluorescence, artefact control for SMM compound annotation, primary screen (AID 1147); conditions: higher = more signal;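 also: signal reflects streptavidin binding to arrayed compounds as a control protein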
# Chain of Streptavidin (Streptomyces avidinii) (P22629 whole entry, looked up): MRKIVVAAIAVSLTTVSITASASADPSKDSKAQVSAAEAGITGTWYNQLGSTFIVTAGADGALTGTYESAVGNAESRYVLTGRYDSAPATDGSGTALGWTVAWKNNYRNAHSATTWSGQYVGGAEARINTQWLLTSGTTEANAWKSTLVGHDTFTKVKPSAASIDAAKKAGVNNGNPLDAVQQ
# [7] = probe aInhba binding on compound microarray – biochemical, small-molecule microarray, 635/667 nm fluorescence, primary screen (AID 1148); conditions: higher = more signal;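 also: score merges 667nm spot fluorescence with signal-to-noise for antibody binding to printed compounds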
# [8] = molecular target: Torsin-1A (Homo sapiens) (UniProt O14656); experiment: TOR1A wild-type binding on microarray – cell lysate, small-molecule microarray, lysate, 635/667 nm, primary screen (AID 1149); conditions: COS7 hTOR1A-WT lysate, 635 nm fluorescence, higher = more signal
# Chain of Torsin-1A (Homo sapiens) (O14656 whole entry, looked up): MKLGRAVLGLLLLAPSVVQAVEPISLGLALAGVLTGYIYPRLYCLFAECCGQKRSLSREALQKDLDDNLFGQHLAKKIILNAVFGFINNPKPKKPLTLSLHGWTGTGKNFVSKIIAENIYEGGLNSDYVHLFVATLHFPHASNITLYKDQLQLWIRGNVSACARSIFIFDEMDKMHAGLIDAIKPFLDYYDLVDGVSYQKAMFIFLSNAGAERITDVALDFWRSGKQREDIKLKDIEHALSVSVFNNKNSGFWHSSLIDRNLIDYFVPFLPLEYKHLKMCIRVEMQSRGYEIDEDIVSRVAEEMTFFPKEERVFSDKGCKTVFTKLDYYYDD
# [9] = molecular target: Torsin-1A (Homo sapiens) (UniProt O14656); experiment: torsin A mutant lysate binding on microarrays – cell lysate, small-molecule microarray, COS7 lysate, 635/667 nm fluorescence, primary screen (AID 1150); conditions: COS7 hTOR1A mutant lysate, 635 nm fluorescence, higher = more signal;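 also: score pools 667 nm emission and signal to noise measuring lysate protein binding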
# [10] = tested on: Sonic hedgehog protein (Shh); experiment: Sonic hedgehog microarray binding compounds – biochemical, small-molecule microarray, 635/667 nm fluorescence, primary screen (AID 1151); conditions: 635 nm fluorescence, higher = more signal;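 also: Shh protein binding to compounds spotted on small-molecule microarray slides; score combines spot fluorescence intensity with signal-to-noise across triplicate slides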
# [11] = optical density shifts of acrAB sulA E. coli – strain DRC41, OD650, 48 h, E. coli filamentation inducer project, primary screen (AID 1152); conditions: higher = more signal, called active from +8 up or from −8 down;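 also: E. coli MC1000 strain DRC41 lacking acrAB efflux pump and sulA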
# [12] = probe aLefty1 binding on compound microarray – biochemical, small-molecule microarray, 635/667 nm fluorescence, primary screen (AID 1153); conditions: higher = more signal;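 also: score merges spot fluorescence with signal-to-noise ratio from the scanned slide images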
# [13] = plasmodial surface anion channel blockers, osmotic lysis – cell-based, P. falciparum Indochina, OD700, 1 h, primary screen (AID 1154); conditions: P. falciparum Indochina infected RBC osmotic lysis, higher = more signal, called active from +8 up or from −8 down
# [14] = plasmodial surface anion channel blockers, osmotic lysis – cell-based, P. falciparum Indochina, OD700, 2 h, primary screen (AID 1155);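 also: lysis reports solute entry through the parasite surface anion channel PSAC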; conditions: P. falciparum Indochina infected erythrocytes, higher = more signal, called active from +8 up or from −8 down
# [15] = changes in parasitized red cell lysis, either direction – P. falciparum Indochina, OD700, 3 h, PSAC antagonist project, primary screen (AID 1156); conditions: P. falciparum-infected erythrocytes, osmotic lysis, higher = more signal, called active from +8 up or from −8 down
# [16] = plasmodial surface anion channel blockers, osmotic lysis – cell-based, P. falciparum Indochina, OD700, 18 h, primary screen (AID 1157); conditions: P. falciparum Indochina infected erythrocytes, osmotic lysis OD700, 18 h; higher = more signal, called active from +8 up or from −8 down
# [17] = S6 kinase pathway phospho-S6 level changes – cell-based, A549, cytoblot, luminescence, serum-stimulated, primary screen (AID 1158); conditions: 5 h, higher = more signal;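 also: serum-stimulated A549 lung adenocarcinoma cells; signal is phosphorylated S6 detected by cytoblot immunostaining with HRP secondary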
# [18] = molecular target: NADPH oxidase 2 (Homo sapiens) (UniProt P04839); experiment: compounds shifting NOX2 Amplex Red fluorescence – cell-based, HEK293-NOX2, PMA-stimulated, NOX inhibitor project, primary screen (AID 1159); conditions: 45 min, higher = more signal, called active from +8 up or from −8 down; also: test concentration not given here
# Chain of NADPH oxidase 2 (Homo sapiens) (P04839 whole entry, looked up): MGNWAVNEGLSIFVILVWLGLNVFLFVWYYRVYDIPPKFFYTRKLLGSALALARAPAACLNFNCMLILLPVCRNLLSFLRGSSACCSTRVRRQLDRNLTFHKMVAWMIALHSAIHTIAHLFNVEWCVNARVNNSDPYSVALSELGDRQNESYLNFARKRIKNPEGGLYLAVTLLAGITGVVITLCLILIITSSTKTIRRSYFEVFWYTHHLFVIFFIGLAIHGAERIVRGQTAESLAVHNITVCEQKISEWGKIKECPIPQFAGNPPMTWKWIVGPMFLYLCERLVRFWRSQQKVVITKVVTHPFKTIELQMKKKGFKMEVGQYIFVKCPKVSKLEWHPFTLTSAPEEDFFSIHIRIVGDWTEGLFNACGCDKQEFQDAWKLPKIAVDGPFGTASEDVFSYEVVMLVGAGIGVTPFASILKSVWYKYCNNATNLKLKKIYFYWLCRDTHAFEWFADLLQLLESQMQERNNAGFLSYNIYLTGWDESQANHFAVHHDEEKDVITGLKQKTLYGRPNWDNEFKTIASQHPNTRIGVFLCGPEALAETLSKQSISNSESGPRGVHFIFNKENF
# [19] = molecular target: NADPH oxidase 4 (Homo sapiens) (UniProt Q9NPH5); experiment: compounds shifting NOX4 Amplex Red fluorescence – cell-based, HEK293-NOX4, tetracycline-induced, NOX inhibitor project, primary screen (AID 1160); conditions: HEK293-NOX4, Amplex Red H2O2 fluorescence, 45 min; higher = more signal, called active from +8 up or from −8 down
# Chain of NADPH oxidase 4 (Homo sapiens) (Q9NPH5 whole entry, looked up): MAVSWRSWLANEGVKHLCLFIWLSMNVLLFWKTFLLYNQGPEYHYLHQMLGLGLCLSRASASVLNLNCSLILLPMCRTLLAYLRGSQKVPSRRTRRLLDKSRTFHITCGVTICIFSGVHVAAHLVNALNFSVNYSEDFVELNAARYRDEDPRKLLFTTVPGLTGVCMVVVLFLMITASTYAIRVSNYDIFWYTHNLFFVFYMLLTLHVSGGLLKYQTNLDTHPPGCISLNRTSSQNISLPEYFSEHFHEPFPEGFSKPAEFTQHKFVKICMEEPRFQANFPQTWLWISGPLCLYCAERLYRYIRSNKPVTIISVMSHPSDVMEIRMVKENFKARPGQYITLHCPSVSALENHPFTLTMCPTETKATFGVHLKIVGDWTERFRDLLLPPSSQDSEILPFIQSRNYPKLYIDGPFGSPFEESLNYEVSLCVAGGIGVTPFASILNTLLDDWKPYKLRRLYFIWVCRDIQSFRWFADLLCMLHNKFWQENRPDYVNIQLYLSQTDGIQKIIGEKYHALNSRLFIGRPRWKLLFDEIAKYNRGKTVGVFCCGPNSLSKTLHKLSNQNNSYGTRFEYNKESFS
# [20] = molecular target: NADPH oxidase 5 (Homo sapiens) (UniProt Q96PH1); experiment: compounds shifting NOX5 Amplex Red fluorescence – cell-based, HEK293-NOX5, NOX inhibitor project, primary screen (AID 1161); conditions: HEK293-NOX5, ionomycin, 45 min, higher = more signal
# Chain of NADPH oxidase 5 (Homo sapiens) (Q96PH1 whole entry, looked up): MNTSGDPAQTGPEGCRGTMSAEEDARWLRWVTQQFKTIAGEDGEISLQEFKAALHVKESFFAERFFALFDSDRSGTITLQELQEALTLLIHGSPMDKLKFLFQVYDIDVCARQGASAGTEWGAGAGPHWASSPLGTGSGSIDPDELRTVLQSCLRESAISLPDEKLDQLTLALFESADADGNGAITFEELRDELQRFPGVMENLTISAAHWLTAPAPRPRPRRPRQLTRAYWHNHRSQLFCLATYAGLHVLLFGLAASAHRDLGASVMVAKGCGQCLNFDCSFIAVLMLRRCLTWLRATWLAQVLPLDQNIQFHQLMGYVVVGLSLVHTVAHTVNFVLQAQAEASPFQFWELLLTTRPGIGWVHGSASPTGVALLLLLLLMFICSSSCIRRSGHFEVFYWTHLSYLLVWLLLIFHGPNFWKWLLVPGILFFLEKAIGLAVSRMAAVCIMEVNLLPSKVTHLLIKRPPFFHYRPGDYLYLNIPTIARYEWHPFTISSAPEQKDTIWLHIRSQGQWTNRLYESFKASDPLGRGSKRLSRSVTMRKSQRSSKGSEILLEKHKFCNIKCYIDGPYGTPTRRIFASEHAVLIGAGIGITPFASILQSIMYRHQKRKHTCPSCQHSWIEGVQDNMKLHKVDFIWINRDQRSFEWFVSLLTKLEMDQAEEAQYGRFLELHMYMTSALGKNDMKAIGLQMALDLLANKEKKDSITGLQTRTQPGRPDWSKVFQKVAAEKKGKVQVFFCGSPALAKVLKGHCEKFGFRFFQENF
compound,measurement,setting,value
C=CCNC(=O)[C@H]1[C@@H]2C(=O)O[C@@H](c3ccccc3)[C@@H](c3ccccc3)N2[C@@H](c2ccccc2OCCO)[C@]12C(=O)N(C(=O)OCCOC)c1ccc(C#Cc3ccc(OC)cc3)cc12,composite z-score,[1],0.571
same,z-score,[2],-2.77 (inactive)
same,z-score,[3],-0.394 (inactive)
same,z-score,[4],1.12 (inactive)
same,z-score,[5],-0.261 (inactive)
same,composite z-score,[6],0.12
same,composite z-score,[7],-0.149
same,composite z-score,[8],0.292
same,composite z-score,[9],0.51
same,composite z-score,[10],0.168
same,z-score,[11],0.296 (inactive)
same,composite z-score,[12],0.0114
same,z-score,[13],2.46 (inactive)
same,z-score,[14],1.98 (inactive)
same,z-score,[15],0.0435 (inactive)
same,z-score,[16],1.25 (inactive)
same,z-score,[17],0.638
same,z-score,[18],1.74 (inactive)
same,z-score,[19],0.404 (inactive)
same,z-score,[20],0.673
O=C1C=C(c2ccccc2)C(=O)C2=C1CC([C@H]1Oc3ccccc3S(=O)(=O)N3CCC[C@@H]13)=CC2,composite z-score,[1],-0.0842
same,z-score,[2],-6.3 (inactive)
same,z-score,[3],0.497 (inactive)
same,z-score,[4],4.67 (inactive)
same,z-score,[5],20.1 (active)
same,composite z-score,[6],0.429
same,composite z-score,[7],-0.235
same,composite z-score,[8],-0.295
same,composite z-score,[9],-0.495
same,composite z-score,[10],-0.0231
same,z-score,[11],-0.0139 (inactive)
same,composite z-score,[12],-0.101
same,z-score,[13],2.36 (inactive)
same,z-score,[14],0.445 (inactive)
same,z-score,[15],-0.299 (inactive)
same,z-score,[16],0.0841 (inactive)
same,z-score,[17],-0.154
same,z-score,[18],-0.368 (inactive)
same,z-score,[19],-3.24 (inactive)
same,z-score,[20],-2.66
CN(C)CCCC[C@@H]1NC(=O)[C@@H]2C[C@H](C(=O)NCCCCCCNC(=O)CS)[C@H](c3ccc(O)cc3)N2C1=O,composite z-score,[1],0.412
same,z-score,[2],-0.211 (inactive)
same,z-score,[3],-0.525 (inactive)
same,z-score,[4],0.549 (inactive)
same,z-score,[5],0.375 (inactive)
same,composite z-score,[6],-0.406
same,composite z-score,[7],0.257
same,composite z-score,[8],0.71
same,composite z-score,[9],0.702
same,composite z-score,[10],1.62
same,z-score,[11],-1.05 (inactive)
same,composite z-score,[12],0.0013
same,z-score,[13],1.19 (inactive)
same,z-score,[14],0.284 (inactive)
same,z-score,[15],-1.22 (inactive)
same,z-score,[16],0.0814 (inactive)
same,z-score,[17],0.58
same,z-score,[18],0.559 (inactive)
same,z-score,[19],0.781 (inactive)
same,z-score,[20],0.873
C=C(CCCC)/C(=C/C[C@H](OC(=O)c1ccncc1)c1ccccc1OCCO)c1cc(C(=O)OC)ccc1OC,composite z-score,[1],-0.0692
same,z-score,[2],-1.78 (inactive)
same,z-score,[3],-0.402 (inactive)
same,z-score,[4],11.4 (active)
same,z-score,[5],0.179 (inactive)
same,composite z-score,[6],0.396
same,composite z-score,[7],0.0391
same,composite z-score,[8],0.0152
same,composite z-score,[9],0.369
same,composite z-score,[10],1.43
same,z-score,[11],0.0839 (inactive)
same,composite z-score,[12],0.165
same,z-score,[13],23.6 (active)
same,z-score,[14],6.35 (inactive)
same,z-score,[15],3.84 (inactive)
same,z-score,[16],1.44 (inactive)
same,z-score,[17],-0.166
same,z-score,[18],0.559 (inactive)
same,z-score,[19],-0.48 (inactive)
same,z-score,[20],-1.67
CC(C)C(O)C1C=CC2C(=O)NC(=O)C2N1Nc1ccccn1 (stereo not given),composite z-score,[1],0.122
same,z-score,[2],0.813 (inactive)
same,z-score,[3],-0.248 (inactive)
same,z-score,[4],-0.143 (inactive)
same,z-score,[5],0.219 (inactive)
same,composite z-score,[6],0.0669
same,composite z-score,[7],-0.0421
same,composite z-score,[8],0.238
same,composite z-score,[9],0.407
same,composite z-score,[10],-0.212
same,z-score,[11],-0.668 (inactive)
same,composite z-score,[12],0.134
same,z-score,[13],-0.292 (inactive)
same,z-score,[14],0.695 (inactive)
same,z-score,[15],-0.0484 (inactive)
same,z-score,[16],0.826 (inactive)
same,z-score,[17],-0.846
same,z-score,[18],-1.22 (inactive)
same,z-score,[19],-1.41 (inactive)
same,z-score,[20],-1.79
COc1ccccc1CN1C(=O)c2ccccc2[C@](Cc2ccccc2I)(C(=O)NCC(C)C)[C@@H]1c1ccc(CO)cc1,composite z-score,[1],0.0108
same,z-score,[2],-2.13 (inactive)
same,z-score,[3],0.584 (inactive)
same,z-score,[4],0.0279 (inactive)
same,z-score,[5],-0.542 (inactive)
same,composite z-score,[6],-0.738
same,composite z-score,[7],0.126
same,composite z-score,[8],-0.0986
same,composite z-score,[9],-0.61
same,composite z-score,[10],0.034
same,z-score,[11],2.48 (inactive)
same,composite z-score,[12],0.19
same,z-score,[13],4.68 (inactive)
same,z-score,[14],1.44 (inactive)
same,z-score,[15],2.61 (inactive)
same,z-score,[16],0.745 (inactive)
same,z-score,[17],0.276
same,z-score,[18],-0.943 (inactive)
same,z-score,[19],0.928 (inactive)
same,z-score,[20],-0.234
CC(C)(C)N1CC=CC23O[C@@H]4C=CCCOC(=O)C4[C@H]2C(=O)N(CCCCCCO)[C@@H]3C1=O (stereo not given in full),composite z-score,[1],-0.515
same,z-score,[2],0.451 (inactive)
same,z-score,[3],0.595 (inactive)
same,z-score,[4],-0.0899 (inactive)
same,z-score,[5],-0.254 (inactive)
same,composite z-score,[6],-0.703
same,composite z-score,[7],-0.0933
same,composite z-score,[8],-1.15
same,composite z-score,[9],-1.29
same,composite z-score,[10],0.833
same,z-score,[11],0.0094 (inactive)
same,composite z-score,[12],0.365
same,z-score,[13],0.683 (inactive)
same,z-score,[14],0.181 (inactive)
same,z-score,[15],0.639 (inactive)
same,z-score,[16],0.233 (inactive)
same,z-score,[17],1.78
same,z-score,[18],0.882 (inactive)
same,z-score,[19],-0.0325 (inactive)
same,z-score,[20],2.08
COc1ccc(CCNC(=O)[C@@H]2c3ccccc3C(=O)N(Cc3ccccc3OC)[C@H]2c2ccc(CO)cc2)cc1,composite z-score,[1],0.321
same,z-score,[2],-0.449 (inactive)
same,z-score,[3],-0.0742 (inactive)
same,z-score,[4],0.531 (inactive)
same,z-score,[5],-1.12 (inactive)
same,composite z-score,[6],0.628
same,composite z-score,[7],0.0028
same,composite z-score,[8],0.824
same,composite z-score,[9],0.321
same,composite z-score,[10],0.126
same,z-score,[11],-0.499 (inactive)
same,composite z-score,[12],-0.0303
same,z-score,[13],3.02 (inactive)
same,z-score,[14],0.0323 (inactive)
same,z-score,[15],0.709 (inactive)
same,z-score,[16],-0.0383 (inactive)
same,z-score,[17],-0.0817
same,z-score,[18],-1.31 (inactive)
same,z-score,[19],-0.213 (inactive)
same,z-score,[20],-2.09
C=CCNC(=O)[C@@H]1[C@H]2C(=O)O[C@H](c3ccccc3)[C@H](c3ccccc3)N2[C@H](c2ccc(OCCO)cc2)[C@@]12C(=O)Nc1ccc(C#CC3(O)CCCCCC3)cc12,composite z-score,[1],0.407
same,z-score,[2],-5.36 (inactive)
same,z-score,[3],-1.17 (inactive)
same,z-score,[4],0.155 (inactive)
same,z-score,[5],0.856 (inactive)
same,composite z-score,[6],0.981
same,composite z-score,[7],0.0082
same,composite z-score,[8],0.507
same,composite z-score,[9],0.827
same,composite z-score,[10],0.938
same,z-score,[11],0.668 (inactive)
same,composite z-score,[12],0.239
same,z-score,[13],4.16 (inactive)
same,z-score,[14],0.444 (inactive)
same,z-score,[15],1.02 (inactive)
same,z-score,[16],-0.882 (inactive)
same,z-score,[17],1.35
same,z-score,[18],0.385 (inactive)
same,z-score,[19],-1.05 (inactive)
same,z-score,[20],-1.63
